Measurements taken from the supplement of paper PMC6992640.
Counter-ions that a name gives are not always drawn. ± gives the standard deviation of the averaged measurements.

What was measured:
Assay in all cases: cell viability (% of vehicle); higher = less cytotoxic
Settings in all cases: 10 µM; 72 h
HCI01 = system: HCI01 (cells of a triple-negative basal-like breast cancer xenograft)
HCI03 = system: HCI03 (cells of an ER-positive luminal breast cancer xenograft)
HCI09 = system: HCI09 (cells of a triple-negative luminal androgen receptor type breast cancer xenograft)
HCI11 = system: HCI11 (cells of an ER-positive luminal breast cancer xenograft)
HCI13 = system: HCI13 (cells of an ER-positive luminal breast cancer xenograft)
HCI16 = system: HCI16 (cells of a triple-negative basal-like breast cancer xenograft)
UCD52 = system: UCD52 (cells of a triple-negative basal-like breast cancer xenograft)
WHIM2 = system: WHIM2 (cells of a triple-negative basal-like breast cancer xenograft)
WHIM30 = system: WHIM30 (cells of a triple-negative basal-like breast cancer xenograft)
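Also: PDX cells carrying CMV promoter-driven luciferase, viability read as total photon flux per second by IVIS imaging following D-luciferin, vehicle control 0.1% DMSO.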

Compound: CN[C@H](CC(C)C)C(=O)N[C@H]1C(=O)N[C@@H](CC(N)=O)C(=O)N[C@H]2C(=O)N[C@H]3C(=O)N[C@H](C(=O)N[C@H](C(=O)O)c4cc(O)cc(O)c4-c4cc3ccc4O)[C@H](O)c3ccc(c(Cl)c3)Oc3cc2cc(c3O[C@@H]2O[C@H](CO)[C@@H](O)[C@H](O)[C@H]2O[C@H]2C[C@](C)(N)[C@H](O)[C@H](C)O2)Oc2ccc(cc2Cl)[C@H]1O [Vancomycin hydrochloride]
- cell viability (HCI01): 125 ± 1.7
- cell viability (HCI03): 110
- cell viability (HCI09): 146 ± 38
- cell viability (HCI11): 92.4
- cell viability (HCI13): 195 ± 13
- cell viability (HCI16): 167
- cell viability (UCD52): 122 ± 7.7
- cell viability (WHIM2): 107 ± 4.2
- cell viability (WHIM30): 148 ± 22

Compound: O=C(O)[C@H](O)[C@@H](O)C(=O)O.c1cnc2cc3c(cc2n1)C1CNC[C@@H]3C1 [Varenicline Tartrate]
- cell viability (HCI01): 169.5 ± 0.68
- cell viability (HCI03): 128
- cell viability (HCI09): 131 ± 5.6
- cell viability (HCI11): 138
- cell viability (HCI13): 128.8 ± 0.16
- cell viability (HCI16): 153
- cell viability (UCD52): 99.9 ± 8.8
- cell viability (WHIM2): 106 ± 5.1
- cell viability (WHIM30): 158 ± 25

Compound: Cc1c(O)cccc1C(=O)NC(CSc1ccccc1)C(O)CN1CC2CCCCC2CC1C(=O)NC(C)(C)C (stereo not drawn) [Nelfinavir]
- cell viability (HCI01): 117 ± 39
- cell viability (HCI03): 93.4
- cell viability (HCI09): 52.9 ± 40
- cell viability (HCI11): 97.2
- cell viability (HCI13): 89.3 ± 0.59
- cell viability (HCI16): 101
- cell viability (UCD52): 68.7 ± 4
- cell viability (WHIM2): 89.2 ± 16
- cell viability (WHIM30): 61.5 ± 6.5

Compound: CCC1(O)CC2CN(CCc3c([nH]c4ccccc34)C(C(=O)OC)(c3cc4c(cc3OC)N(C)C3C(O)(C(=O)OC)C(OC(C)=O)C5(CC)C=CCN6CCC43C65)C2)C1 (stereo not drawn) [vinblastine]
- cell viability (HCI01): 123 ± 3.3
- cell viability (HCI03): 91.1
- cell viability (HCI09): 45.7 ± 42
- cell viability (HCI11): 96.2
- cell viability (HCI13): 37.6 ± 3.4
- cell viability (HCI16): 164
- cell viability (UCD52): 68 ± 10
- cell viability (WHIM2): 80.7 ± 22
- cell viability (WHIM30): 124 ± 17

Compound: NC(=O)c1cn(Cc2c(F)cccc2F)nn1 [Rufinamide]
- cell viability (HCI01): 93.3 ± 16
- cell viability (HCI03): 137
- cell viability (HCI09): 106 ± 14
- cell viability (HCI11): 99.1
- cell viability (HCI13): 103 ± 10
- cell viability (HCI16): 106
- cell viability (UCD52): 96.9 ± 3.1
- cell viability (WHIM2): 93.3 ± 18
- cell viability (WHIM30): 124 ± 1.8

Compound: Nc1nc(Cl)nc2c1ncn2C1CC(O)C(CO)O1 (stereo not drawn) [Cladribine]
- cell viability (HCI01): 95.8 ± 7.4
- cell viability (HCI03): 118
- cell viability (HCI09): 94.6 ± 26
- cell viability (HCI11): 104
- cell viability (HCI13): 128 ± 34
- cell viability (HCI16): 58.3
- cell viability (UCD52): 110 ± 15
- cell viability (WHIM2): 106 ± 34
- cell viability (WHIM30): 78.8 ± 8.9

Compound: Cc1cccc(C)c1NC(=O)C1CCCCN1C.Cl (stereo not drawn) [Mepivacaine HCl]
- cell viability (HCI01): 87.6 ± 1.4
- cell viability (HCI03): 89.2
- cell viability (HCI09): 97.91 ± 0.71
- cell viability (HCI11): 96.2
- cell viability (HCI13): 124 ± 2.2
- cell viability (HCI16): 118
- cell viability (UCD52): 70.4 ± 3.6
- cell viability (WHIM2): 89.7 ± 14
- cell viability (WHIM30): 166 ± 4.5

Compound: CN(Cc1cc(Br)cc(Br)c1N)C1CCCCC1.Cl [Bromhexine HCl]
- cell viability (HCI01): 95.8 ± 14
- cell viability (HCI03): 86.3
- cell viability (HCI09): 93 ± 6
- cell viability (HCI11): 96.3
- cell viability (HCI13): 64.9 ± 2.5
- cell viability (HCI16): 106
- cell viability (UCD52): 73.8 ± 6.8
- cell viability (WHIM2): 44.5 ± 15
- cell viability (WHIM30): 108 ± 3.3

Compound: CCOC(=O)CC(=O)N1CCSC1COc1ccccc1OC (stereo not drawn) [Moguisteine]
- cell viability (HCI01): 68.2 ± 37
- cell viability (HCI03): 114
- cell viability (HCI09): 102 ± 8.2
- cell viability (HCI11): 89.5
- cell viability (HCI13): 115 ± 9
- cell viability (HCI16): 127
- cell viability (UCD52): 83.2 ± 4.3
- cell viability (WHIM2): 88.7 ± 22
- cell viability (WHIM30): 131 ± 4.4

Compound: C[C@H]1COc2c(N3CCN(C)CC3)c(F)cc3c(=O)c(C(=O)O)cn1c23 [Levofloxacin]
- cell viability (HCI01): 102 ± 26
- cell viability (HCI03): 109
- cell viability (HCI09): 88 ± 17
- cell viability (HCI11): 89.6
- cell viability (HCI13): 124 ± 50
- cell viability (HCI16): 123
- cell viability (UCD52): 88.7 ± 1.4
- cell viability (WHIM2): 104 ± 12
- cell viability (WHIM30): 132 ± 2.4

Compound: Brc1c(NC2=NCCN2)ccc2nccnc12.O=C(O)C(O)C(O)C(=O)O [Brimonidine Tartrate]
- cell viability (HCI01): 123 ± 9.2
- cell viability (HCI03): 125
- cell viability (HCI09): 78 ± 4.6
- cell viability (HCI11): 89.9
- cell viability (HCI13): 88.5 ± 4.5
- cell viability (HCI16): 124
- cell viability (UCD52): 90.8 ± 10
- cell viability (WHIM2): 125 ± 25
- cell viability (WHIM30): 98.4 ± 1.3

Compound: CC(C)c1nc(CN(C)C(=O)NC(CCN2CCOCC2)C(=O)NC(CCC(Cc2ccccc2)NC(=O)OCc2cncs2)Cc2ccccc2)cs1 (stereo not drawn) [Cobicistat (GS-9350)]
- cell viability (HCI01): 83.3 ± 3.6
- cell viability (HCI03): 74.2
- cell viability (HCI09): 53.3 ± 17
- cell viability (HCI11): 52.3
- cell viability (HCI13): 64.4 ± 11
- cell viability (HCI16): 128
- cell viability (UCD52): 67 ± 4.4
- cell viability (WHIM2): 78.1 ± 3.2
- cell viability (WHIM30): 96.6 ± 3.7

Compound: COc1ccccc1N1CCN(CC(O)COc2cccc3ccccc23)CC1 (stereo not drawn) [Naftopidil]
- cell viability (HCI01): 116 ± 8.4
- cell viability (HCI03): 84.3
- cell viability (HCI09): 87.2 ± 14
- cell viability (HCI11): 107
- cell viability (HCI13): 103 ± 19
- cell viability (HCI16): 108
- cell viability (UCD52): 67.4 ± 2.8
- cell viability (WHIM2): 89.8 ± 24
- cell viability (WHIM30): 104 ± 12

Compound: CC(C)NCC(O)COc1ccc(CCOCC2CC2)cc1.Cl (stereo not drawn) [Levobetaxolol HCl]
- cell viability (HCI01): 125 ± 30
- cell viability (HCI03): 104
- cell viability (HCI09): 112 ± 18
- cell viability (HCI11): 105
- cell viability (HCI13): 145 ± 15
- cell viability (HCI16): 127
- cell viability (UCD52): 109 ± 18
- cell viability (WHIM2): 96.8 ± 13
- cell viability (WHIM30): 114 ± 14

Compound: CCOC(=O)C1=CC(OC(CC)CC)C(NC(C)=O)C(N)C1 (stereo not drawn) [Oseltamivir]
- cell viability (HCI01): 111 ± 11
- cell viability (HCI03): 124
- cell viability (HCI09): 96.2 ± 20
- cell viability (HCI11): 97.4
- cell viability (HCI13): 99.2 ± 7.4
- cell viability (HCI16): 91
- cell viability (UCD52): 96.03 ± 0.49
- cell viability (WHIM2): 91.98 ± 0.9
- cell viability (WHIM30): 126 ± 6.9

Compound: CCCCN1CCCCC1C(=O)Nc1c(C)cccc1C.Cl (stereo not drawn) [Bupivacaine HCl]
- cell viability (HCI01): 145 ± 30
- cell viability (HCI03): 128
- cell viability (HCI09): 104 ± 14
- cell viability (HCI11): 120
- cell viability (HCI13): 106 ± 2.1
- cell viability (HCI16): 169
- cell viability (UCD52): 89 ± 16
- cell viability (WHIM2): 111 ± 7.6
- cell viability (WHIM30): 117 ± 12

Compound: OCCN(CCO)c1nc(N2CCCCC2)c2nc(N(CCO)CCO)nc(N3CCCCC3)c2n1 [Dipyridamole]
- cell viability (HCI01): 90.2 ± 14
- cell viability (HCI03): 116
- cell viability (HCI09): 87.4 ± 23
- cell viability (HCI11): 105
- cell viability (HCI13): 96.2 ± 6.1
- cell viability (HCI16): 150
- cell viability (UCD52): 89.6 ± 3.4
- cell viability (WHIM2): 112 ± 34
- cell viability (WHIM30): 142 ± 12

Compound: Cc1cn(C2CC(O)C(CO)O2)c(=O)[nH]c1=O (stereo not drawn) [Telbivudine]
- cell viability (HCI01): 125 ± 3.9
- cell viability (HCI03): 128
- cell viability (HCI09): 141 ± 78
- cell viability (HCI11): 115
- cell viability (HCI13): 164 ± 67
- cell viability (HCI16): 99.4
- cell viability (UCD52): 95.5 ± 9.2
- cell viability (WHIM2): 94.1 ± 16
- cell viability (WHIM30): 124 ± 24

Compound: CN(C)CCc1c[nH]c2ccc(CS(=O)(=O)N3CCCC3)cc12.O=C(O)CC(O)C(=O)O [Almotriptan Malate]
- cell viability (HCI01): 105 ± 5
- cell viability (HCI03): 132
- cell viability (HCI09): 103 ± 6
- cell viability (HCI11): 86.5
- cell viability (HCI13): 84.8 ± 7.8
- cell viability (HCI16): 144
- cell viability (UCD52): 87.7 ± 4.3
- cell viability (WHIM2): 90.6 ± 0.17
- cell viability (WHIM30): 134 ± 8

Compound: CN(C)CC(c1ccc(O)cc1)C1(O)CCCCC1.O.O=C(O)CCC(=O)O (stereo not drawn) [Desvenlafaxine Succinate]
- cell viability (HCI01): 91 ± 6.9
- cell viability (HCI03): 153
- cell viability (HCI09): 107 ± 13
- cell viability (HCI11): 92.6
- cell viability (HCI13): 110 ± 9.4
- cell viability (HCI16): 129
- cell viability (UCD52): 92.4 ± 9.8
- cell viability (WHIM2): 105 ± 10
- cell viability (WHIM30): 133 ± 2.2

Compound: NCCCCCC(=O)O [(6-)ε-Aminocaproic acid]
- cell viability (HCI01): 67.8 ± 37
- cell viability (HCI03): 136
- cell viability (HCI09): 90 ± 16
- cell viability (HCI11): 79.6
- cell viability (HCI13): 104 ± 5
- cell viability (HCI16): 101
- cell viability (UCD52): 77.2 ± 5.2
- cell viability (WHIM2): 101 ± 24
- cell viability (WHIM30): 155 ± 23

Compound: COC1=CC=C(/C(C2=CC=C(OC)C=C2)=C(Cl)/C3=CC=C(OC)C=C3)C=C1 [Chlorotrianisene]
- cell viability (HCI01): 85.2 ± 4.9
- cell viability (HCI03): 125
- cell viability (HCI09): 86.2 ± 23
- cell viability (HCI11): 101
- cell viability (HCI13): 76.3 ± 15
- cell viability (HCI16): 95.5
- cell viability (UCD52): 89.8 ± 13
- cell viability (WHIM2): 95 ± 1.6
- cell viability (WHIM30): 96.58 ± 0.32
